The source made the active and inactive calls.
Columns and labels:
Albumin (Bos taurus) = Albumin (Bos taurus) (UniProt P02769); test: bovine serum albumin binders on microarray, profiling panel, artefact control for SMM control protein annotation, biochemical, small-molecule microarray, Alexa647 label, 635/667 nm fluorescence (AID 1118); details: BSA-A647 binding, fluorescence 635 nm, higher = more signal;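 further: score merges 667 nm emission intensity and signal-to-noise per printed compound spot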
Sequence of Albumin (Bos taurus) (P02769 whole entry, looked up): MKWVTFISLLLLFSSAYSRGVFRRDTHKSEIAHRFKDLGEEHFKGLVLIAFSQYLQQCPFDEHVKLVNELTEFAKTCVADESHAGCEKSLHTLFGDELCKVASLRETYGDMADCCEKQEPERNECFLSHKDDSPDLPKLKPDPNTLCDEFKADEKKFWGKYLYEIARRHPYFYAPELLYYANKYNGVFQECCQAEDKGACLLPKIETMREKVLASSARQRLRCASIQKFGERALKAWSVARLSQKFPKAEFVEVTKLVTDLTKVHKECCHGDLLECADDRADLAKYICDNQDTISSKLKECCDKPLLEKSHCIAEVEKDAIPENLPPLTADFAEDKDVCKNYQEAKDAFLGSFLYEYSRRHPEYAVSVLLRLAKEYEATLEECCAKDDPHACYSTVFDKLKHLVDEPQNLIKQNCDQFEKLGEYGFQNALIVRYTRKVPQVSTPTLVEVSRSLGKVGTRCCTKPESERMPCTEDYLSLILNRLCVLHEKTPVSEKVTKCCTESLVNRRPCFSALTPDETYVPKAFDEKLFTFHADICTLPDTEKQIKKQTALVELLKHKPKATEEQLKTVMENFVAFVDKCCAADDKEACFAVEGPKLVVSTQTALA

[1] = small-molecule microarray binders of probe aXIP, primary screen, biochemical, NeuroSMM set, 635/667 nm fluorescence (AID 1119); details: higher = more signal, called active from +8 up or from −8 down;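 further: probe is the protein aXip251-270 applied at 1 µg/mL to compound-printed slides; binding of probe to printed compounds measured as 667 nm fluorescence plus signal to noise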
[2] = small-molecule binders of probe aNOTCH3, primary screen, biochemical, small-molecule microarray, 635/667 nm fluorescence (AID 1120); details: higher = more signal;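 further: probe is a biotin-tagged antibody raised against NOTCH3 rather than NOTCH3 protein; score merges spot fluorescence near 667 nm with spot signal to noise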
[3] = small-molecule binders of probe aNOTCH2, primary screen, biochemical, small-molecule microarray, 635/667 nm fluorescence (AID 1121); details: higher = more signal;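 further: score merges feature fluorescence read at 667 nm with its signal to noise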
[4] = target: Carbonic anhydrase 2 (Homo sapiens) (UniProt P00918); test: CAII small-molecule binders, profiling panel, biochemical, small-molecule microarray, Alexa647-labelled CAII (AID 1122); details: CAII-A647 binding fluorescence, higher = more signal
[5] = COS7 lysate on small-molecule microarray, probe aHis, 635 nm (AID 1123); details: COS7 cell lysate, fluorescence, higher = more signal;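 further: z-score combines 667nm fluorescence intensity with signal-to-noise per printed compound spot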
[6] = compound binding in COS7 lysate, probe aLAP1, primary screen, cell lysate, small-molecule microarray (AID 1124); details: probe aLAP1, fluorescence, higher = more signal;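 further: lysate comes from COS7 cells expressing LAP1 and is applied at 0.3 µg/mL; score merges spot fluorescence near 667 nm with signal-to-noise over triplicate slides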
Sam68 (KHDRBS1) = test: Sam68 small-molecule binders, primary screen, biochemical, small-molecule microarray, 635 nm fluorescence (AID 1125); details: small-molecule microarray binding, higher = more signal;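 further: score merges 667 nm channel intensity with signal to noise over triplicate slides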
[7] = test system: Chordin-like protein 2 (CHRDL2); test: CHRDL2 small-molecule binders, primary screen, biochemical, small-molecule microarray, 635 nm fluorescence (AID 1126); details: small-molecule microarray binding, fluorescence 635 nm; higher = more signal;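 further: printed compound slides probed with Chrdl2 protein at 4 µg/mL for 1 h at 4 C; score merges 667 nm emission intensity with signal to noise over three replicate slides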
[8] = target: Concanavalin-A (Canavalia ensiformis) (UniProt P02866); test: ConA small-molecule binders, primary screen, artefact control for SMM control protein annotation, biochemical, small-molecule microarray, Alexa647 label, 635 nm (AID 1127); details: ConA-A647 binding fluorescence, higher = more signal;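 further: z combines 667 nm emission intensity with signal-to-noise across three replicate slides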
Sequence of Concanavalin-A (Canavalia ensiformis) (P02866 whole entry, looked up): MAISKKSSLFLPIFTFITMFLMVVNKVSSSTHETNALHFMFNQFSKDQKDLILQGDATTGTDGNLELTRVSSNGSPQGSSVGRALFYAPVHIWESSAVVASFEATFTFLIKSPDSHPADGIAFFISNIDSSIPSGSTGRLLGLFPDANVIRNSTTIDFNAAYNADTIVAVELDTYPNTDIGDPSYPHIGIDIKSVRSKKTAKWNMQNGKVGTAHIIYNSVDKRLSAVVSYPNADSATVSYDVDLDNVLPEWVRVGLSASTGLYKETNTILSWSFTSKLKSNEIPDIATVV

[9] = anti-His antibody binders, primary screen, artefact control for SMM control protein annotation, biochemical, small-molecule microarray, 635 nm fluorescence (AID 1128); details: anti-His Alexa647 antibody binding, higher = more signal;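 further: score merges feature fluorescence with signal-to-noise for each printed compound spot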
[10] = test system: Human papillomavirus type 1a E7 protein (residues 1-88); test: HPV1a E7 small-molecule binders, primary screen, biochemical, small-molecule microarray, residues 1-88, 635 nm (AID 1129); details: small-molecule microarray binding, fluorescence 635 nm; higher = more signal
[11] = target: Focal adhesion kinase 1 (Homo sapiens) (UniProt Q05397); test: small-molecule microarray binders of FAK, primary screen, biochemical, 635/667 nm fluorescence, BSA, DTT (AID 1130); details: PTK2 binding, 635 nm fluorescence, higher = more signal;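 further: composite of spot emission at 667 nm and signal to noise over triplicate slides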
Sequence of Focal adhesion kinase 1 (Homo sapiens) (Q05397 whole entry, looked up): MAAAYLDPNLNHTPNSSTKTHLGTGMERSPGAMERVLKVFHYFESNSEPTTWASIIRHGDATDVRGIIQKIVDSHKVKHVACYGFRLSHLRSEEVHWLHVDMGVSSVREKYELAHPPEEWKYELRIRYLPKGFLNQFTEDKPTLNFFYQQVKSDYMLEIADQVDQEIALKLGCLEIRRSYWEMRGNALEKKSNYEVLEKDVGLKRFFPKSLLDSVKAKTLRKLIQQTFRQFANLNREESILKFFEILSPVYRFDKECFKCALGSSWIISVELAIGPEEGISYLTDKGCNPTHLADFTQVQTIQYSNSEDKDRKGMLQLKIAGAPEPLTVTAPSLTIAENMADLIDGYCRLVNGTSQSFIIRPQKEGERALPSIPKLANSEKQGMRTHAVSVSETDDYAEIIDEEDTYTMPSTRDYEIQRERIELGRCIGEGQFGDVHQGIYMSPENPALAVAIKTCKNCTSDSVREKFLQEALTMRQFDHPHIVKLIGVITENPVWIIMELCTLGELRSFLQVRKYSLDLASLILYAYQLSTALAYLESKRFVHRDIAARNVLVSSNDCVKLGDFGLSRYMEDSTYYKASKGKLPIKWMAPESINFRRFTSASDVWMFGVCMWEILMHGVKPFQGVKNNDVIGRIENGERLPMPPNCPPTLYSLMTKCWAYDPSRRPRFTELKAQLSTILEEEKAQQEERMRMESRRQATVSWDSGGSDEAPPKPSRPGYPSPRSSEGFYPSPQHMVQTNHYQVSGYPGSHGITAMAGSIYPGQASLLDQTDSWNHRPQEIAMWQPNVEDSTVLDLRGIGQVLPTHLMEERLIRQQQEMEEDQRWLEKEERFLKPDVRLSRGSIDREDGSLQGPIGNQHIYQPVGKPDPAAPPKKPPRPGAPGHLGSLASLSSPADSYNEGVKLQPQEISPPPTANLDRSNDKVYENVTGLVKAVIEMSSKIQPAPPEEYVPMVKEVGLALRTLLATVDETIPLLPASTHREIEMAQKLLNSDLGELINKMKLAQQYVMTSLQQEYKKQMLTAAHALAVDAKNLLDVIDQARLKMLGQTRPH

[12] = test system: Fibrinogen (Alexa647-labelled); test: fibrinogen binders on compound microarrays, profiling panel, artefact control for SMM control-protein annotation, biochemical, small-molecule microarray, 635/667 nm fluorescence (AID 1131); details: fibrinogen-A647 binding fluorescence, higher = more signal;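 further: z-score merges 667 nm fluorescence with per-spot signal-to-noise over triplicate slides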
[13] = target: Follistatin (Homo sapiens) (UniProt P19883); test: follistatin binders on small-molecule microarrays, primary screen, biochemical, small-molecule microarray, 635/667 nm fluorescence (AID 1132); details: FST binding, 635 nm fluorescence, higher = more signal
Sequence of Follistatin (Homo sapiens) (P19883 whole entry, looked up): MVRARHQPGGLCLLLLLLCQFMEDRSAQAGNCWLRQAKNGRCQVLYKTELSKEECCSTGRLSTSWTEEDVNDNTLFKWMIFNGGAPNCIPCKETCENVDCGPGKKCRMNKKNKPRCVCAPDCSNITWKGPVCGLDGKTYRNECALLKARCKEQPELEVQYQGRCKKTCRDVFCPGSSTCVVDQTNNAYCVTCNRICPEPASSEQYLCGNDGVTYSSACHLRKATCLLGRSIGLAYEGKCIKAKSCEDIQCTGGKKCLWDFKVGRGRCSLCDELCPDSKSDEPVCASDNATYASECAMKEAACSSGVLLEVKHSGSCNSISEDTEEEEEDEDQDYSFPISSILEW

[14] = target: Fibroblast growth factor 2 (Homo sapiens) (UniProt P09038); test: FGF2 binders on small-molecule microarrays, primary screen, biochemical, small-molecule microarray, 635/667 nm fluorescence (AID 1133); details: small-molecule microarray binding, FGF2, fluorescence 635/667; higher = more signal
Sequence of Fibroblast growth factor 2 (Homo sapiens) (P09038 whole entry, looked up): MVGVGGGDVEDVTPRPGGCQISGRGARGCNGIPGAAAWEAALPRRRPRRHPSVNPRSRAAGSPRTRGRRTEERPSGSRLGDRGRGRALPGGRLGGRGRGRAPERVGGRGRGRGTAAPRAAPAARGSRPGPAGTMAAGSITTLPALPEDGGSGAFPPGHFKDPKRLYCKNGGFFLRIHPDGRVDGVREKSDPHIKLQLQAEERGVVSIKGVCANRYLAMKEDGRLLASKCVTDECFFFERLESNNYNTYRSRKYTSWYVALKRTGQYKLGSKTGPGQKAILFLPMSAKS

[15] = mitochondrial membrane potential change in A549 cells, profiling panel, cell-based, JC-1 fluorescence, basal, 24 h, 100 nL (AID 1138); details: higher = more signal;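 further: A549 lung adenocarcinoma cells under basal conditions with no added stimulus; test concentration not given here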
Lefty1 = Lefty1 binders on small-molecule microarrays, primary screen, biochemical, small-molecule microarray, 635/667 nm fluorescence (AID 1139); details: small-molecule microarray binding, fluorescence 635/667; higher = more signal
[16] = test system: wheat germ agglutinin (Triticum aestivum), Alexa647-labelled; test: wheat germ agglutinin binders on compound microarrays, profiling panel, artefact control for SMM control-protein annotation, biochemical, small-molecule microarray, 635/667 nm fluorescence (AID 1140); details: WGA-A647 binding, 635 nm fluorescence, higher = more signal;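 further: score merges 667 nm feature emission with signal to noise over triplicate slides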
[17] = target: Luciferin 4-monooxygenase (Photinus pyralis) (UniProt P08659); test: firefly luciferase enzyme inhibitors, primary screen, biochemical, luminescence, purified enzyme, 2006 set (AID 1141); details: SteadyGlo luminescence, 30 min, higher = more signal, called active from +8 up or from −8 down;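 further: cell-free assay with purified firefly luciferase at 100 ng per well in PBS; test concentration not given here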
Sequence of Luciferin 4-monooxygenase (Photinus pyralis) (P08659 whole entry, looked up): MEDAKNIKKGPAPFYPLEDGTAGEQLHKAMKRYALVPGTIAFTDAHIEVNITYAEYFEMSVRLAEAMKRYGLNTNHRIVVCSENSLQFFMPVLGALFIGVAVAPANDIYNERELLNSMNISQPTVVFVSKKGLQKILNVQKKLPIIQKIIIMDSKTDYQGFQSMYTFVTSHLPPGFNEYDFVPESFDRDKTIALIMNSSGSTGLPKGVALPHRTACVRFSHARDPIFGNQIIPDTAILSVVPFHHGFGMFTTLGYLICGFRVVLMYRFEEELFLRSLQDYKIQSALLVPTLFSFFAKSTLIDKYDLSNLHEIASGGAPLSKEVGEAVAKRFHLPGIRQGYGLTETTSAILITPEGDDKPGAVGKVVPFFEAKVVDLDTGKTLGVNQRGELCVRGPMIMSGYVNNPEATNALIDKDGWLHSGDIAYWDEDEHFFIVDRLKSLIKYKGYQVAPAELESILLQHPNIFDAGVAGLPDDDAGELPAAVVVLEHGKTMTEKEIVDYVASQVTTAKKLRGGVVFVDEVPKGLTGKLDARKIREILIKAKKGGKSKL

SMILES | composite z-score (Albumin (Bos taurus)) | composite Z-score [1] | composite z-score [2] | composite z-score [3] | composite z-score [4] | composite z-score [5] | composite z-score [6] | composite z-score (Sam68 (KHDRBS1)) | composite z-score [7] | composite z-score [8] | composite z-score [9] | composite z-score [10] | composite z-score [11] | composite z-score [12] | composite z-score [13] | composite z-score [14] | z-score [15] | composite z-score (Lefty1) | composite z-score [16] | z-score [17]
Cc1ccc(S[C@]2(C(=O)NCCCN(C)C)CC(=O)N(C3Cc4ccccc4C3)[C@@H]2c2ccc(CO)cc2I)cc1 | 0.827 | 0.42 (inactive) | -0.0569 | -0.18 | 0.715 | 0.83 | -0.312 | 0.125 | -0.745 | 0.441 | 0.0192 | 0.132 | -0.0489 | 0.493 | 0.135 | -0.813 | -0.522 | -0.515 | 0.0805 | -0.222 (inactive)
CCCC=C(CCC)[C@@H](NC(=O)c1ccc(C(F)(F)F)cc1)c1ccc(C(F)(F)F)cc1 | 1.01 | -0.523 (inactive) | 0.326 | 0.105 | 0.205 | 2.94 | -0.0554 | 1.31 | -0.748 | 1.07 | 0.549 | 1.23 | 0.156 | 1 | 0.384 | -0.635 | 2.65 | 0.131 | 1.38 | 2.29 (inactive)
COC(=O)[C@@]1(Cc2ccc(F)cc2)[C@H]2c3cc(C(=O)N4CCCC4)n(CCc4ccccn4)c3C[C@H]2CN1C(=O)c1ccccc1 | 0.634 | 0.191 (inactive) | 0.0488 | 0.186 | 0.852 | 2.13 | 0.233 | 0.0315 | -0.163 | 0.222 | 0.272 | 0.786 | 0.754 | 0.97 | -0.227 | -0.418 | 0.622 | -1.03 | 1.01 | 0.458 (inactive)
C=C(CCCC)/C(=C/C[C@@H](OC(C)=O)c1ccc(CO)o1)c1cnc2ccccc2c1 | 0.333 | -0.117 (inactive) | 0.185 | -0.0684 | 0.476 | 1.45 | 1.17 | 1.3 | 1.03 | 0.875 | 1.12 | 1.21 | 0.119 | 0.948 | 1.31 | 1.54 | -0.587 | 1.51 | 1.27 | -3.09 (inactive)
C=CCN1Cc2ccccc2[C@H]2OC(c3ccc(OCCCO)cc3)=N[C@@]2(CCS(=O)(=O)c2ccccc2)C1=O | 0.465 | 1.79 (inactive) | 0.0562 | -0.0135 | 0.614 | 3.07 | 0.333 | 1.31 | 0.843 | 1.16 | 2.05 | 1.22 | 0.621 | 0.0869 | 1.37 | 1.37 | 0.35 | 0.507 | 0.77 | -0.884 (inactive)

Source: PubChem BioAssay
